“And” between values parts separate entries of the source, which are not always exact repeats. Equal entries are not always repeated. Results filed as inconclusive are left out. The source made the active and inactive calls. Unless noted, calls follow the shape of the dose curve; as a rule, active = well fitted curve in the direction sought with a large enough effect; inconclusive = small, poorly fitted or top-dose-only effect, or another doubt; inactive = no such curve, though single readings can be large; an effect the other way counts as inactive or inconclusive.
Legend:
[1] = target: Cellular tumor antigen p53 (Homo sapiens) (UniProt P04637); assay: Primary qHTS for small molecule compounds that upregulate eGFP-tagged delta133p53alpha (in N-terminal) cells. (AID 2060322); conditions: NCI-H358 eGFP-delta133p53alpha fluorescence, 24 h; activation: stronger effect = higher value; also: nearly all actives have a fitted effect of over 75% in size; also: potency is read from the fitted curve at half-maximal effect;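 as to activation: series mostly up to about 56 µM; 0% = DMSO vehicle and 100% = reference activator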
In short: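 NCI-H358 cells pre-induced 24 h with 10 ng/ml doxycycline to express N-terminal eGFP-delta133p53alpha, then dosed 24 h at 37C without doxycycline; fixed, Hoechst-stained, GFP intensity by laser scanning cytometry, normalized to DMSO (0%) and 57.5 uM 5-azacytidine (100%).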

[2] = target: Aldehyde dehydrogenase, mitochondrial (Homo sapiens) (UniProt P05091); assay: qHTS for Inhibitors of the Aldehyde Dehydrogenase Family (ALDH2) Confirmatory screens (AID 2061303; active = well fitted inhibition curve with a large enough effect; title and protocol of this record describe different tests; also: nearly all actives have a fitted effect of over 45% in size; also: potency is read from the fitted curve at half-maximal effect)
[3] = qHTS for Inhibitors of the Aldehyde Dehydrogenase Family (ALDH1A2, ALDH1A3, ALDH2, ALDH3A1) (AID 2061307); also: nearly all actives have a fitted effect of over 50% in size; as to Potency: test system not described further here; potency is read from the fitted curve at half-maximal effect
[4] = target: Aldehyde dehydrogenase, mitochondrial (Homo sapiens) (UniProt P05091); assay: qHTS for Inhibitors of the Aldehyde Dehydrogenase Family (ALDH2) Primary screen (AID 2061308); also: nearly all actives have a fitted effect of over 55% in size; also: potency is read from the fitted curve at half-maximal effect
[5] = target: Retinaldehyde dehydrogenase 3 (Homo sapiens) (UniProt P47895); assay: qHTS for Inhibitors of the Aldehyde Dehydrogenase Family (ALDH1A3) Validation screen (AID 2061312); also: % is scaled to controls: 0 for no effect and ±100 for the full control effect; nearly all actives have a fitted effect of over 45% in size
[6] = target: Retinal dehydrogenase 2 (Homo sapiens) (UniProt O94788); assay: qHTS for Inhibitors of the Aldehyde Dehydrogenase Family (ALDH1A2) Confirmation screens (AID 2061314); also: nearly all actives have a fitted effect of over 65% in size
[7] = target: Retinaldehyde dehydrogenase 3 (Homo sapiens) (UniProt P47895); assay: qHTS for Inhibitors of the Aldehyde Dehydrogenase Family (ALDH1A3) Primary screen (AID 2061315); also: potency is read from the fitted curve at half-maximal effect
[8] = BET inhibitor-based combinations targeting novel dependencies in MECOM-rearranged (r) AML: SET-2 cell line (AID 2202231); conditions: SET-2 AML cells viability, CellTiter-Glo luminescence, 48 h; viability: stronger effect = lower value, concentration not given here; also: potency is read from the fitted curve at half-maximal effect; nearly all actives have a fitted effect of over 35% in size
In short: (§1)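 Cells were plated at 500 per well and exposed to an 11-point dose series of each drug for 48 hr. Viability was measured by CellTiter-Glo luminescence, normalized to DMSO and empty-well controls, and summarized as AUC and per-cell-line Z-AUC.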

[9] = BET inhibitor-based combinations targeting novel dependencies in MECOM-rearranged (r) AML: OCI-AML3 cell line (AID 2202232); conditions: Potency: OCI-AML3 viability; also: potency is read from the fitted curve at half-maximal effect; nearly all actives have a fitted effect of over 35% in size
In short: as §1

[10] = BET inhibitor-based combinations targeting novel dependencies in MECOM-rearranged (r) AML: MV-4-11 cell line (AID 2202233); also: potency is read from the fitted curve at half-maximal effect; nearly all actives have a fitted effect of over 45% in size
In short: (§2)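 Activity is given as area under the curve and as Z-AUC, mean-centred within each cell line. It comes from 11-point dose curves normalized to DMSO and empty wells. CellTiter-Glo luminescence was read after 48 hr drug exposure of 500 cells/well.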

[11] = BET inhibitor-based combinations targeting novel dependencies in MECOM-rearranged (r) AML: UCSD-AML1 cell line (AID 2202235); also: potency is read from the fitted curve at half-maximal effect; nearly all actives have a fitted effect of over 40% in size
In short: as §2

[12] = BET inhibitor-based combinations targeting novel dependencies in MECOM-rearranged (r) AML: AML-191 cell line (AID 2202236; also: potency is read from the fitted curve at half-maximal effect; nearly all actives have a fitted effect of over 35% in size)
In short: as §1

[13] = BET inhibitor-based combinations targeting novel dependencies in MECOM-rearranged (r) AML: AML-194 cell line (AID 2202237; also: potency is read from the fitted curve at half-maximal effect; nearly all actives have a fitted effect of over 40% in size)
In short: as §1

[14] = target: Retinaldehyde dehydrogenase 3 (Homo sapiens) (UniProt P47895); assay: qHTS for Inhibitors of the Aldehyde Dehydrogenase Family (ALDH1A3) Confirmatory screens (AID 2061311); also: % is scaled to controls: 0 for no effect and ±100 for the full control effect; nearly all actives have a fitted effect of over 60% in size
[15] = target: Aldehyde dehydrogenase 1A1 (Homo sapiens) (UniProt P00352); assay: qHTS for Inhibitors of the Aldehyde Dehydrogenase Family (ALDH1A1) Confirmatory screens (AID 2061316); also: nearly all actives have a fitted effect of over 65% in size; also: potency is read from the fitted curve at half-maximal effect
[16] = BET inhibitor-based combinations targeting novel dependencies in MECOM-rearranged (r) AML: HNT-34 cell line (AID 2202234); also: potency is read from the fitted curve at half-maximal effect; nearly all actives have a fitted effect of over 35% in size
In short: as §2

Cellular tumor antigen p53 (Homo sapiens), sequence (P04637 whole entry, looked up): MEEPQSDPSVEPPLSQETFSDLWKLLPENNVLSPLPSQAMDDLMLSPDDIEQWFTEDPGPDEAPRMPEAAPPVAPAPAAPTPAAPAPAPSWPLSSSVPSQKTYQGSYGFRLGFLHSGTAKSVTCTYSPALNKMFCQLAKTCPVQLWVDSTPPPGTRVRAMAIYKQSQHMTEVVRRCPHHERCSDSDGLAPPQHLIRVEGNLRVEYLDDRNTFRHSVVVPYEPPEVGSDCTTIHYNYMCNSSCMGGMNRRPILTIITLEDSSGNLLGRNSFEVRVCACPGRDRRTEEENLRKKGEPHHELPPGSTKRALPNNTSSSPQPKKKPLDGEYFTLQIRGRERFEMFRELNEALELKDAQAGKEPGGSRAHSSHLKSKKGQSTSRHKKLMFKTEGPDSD

CCOc1ccc(Nc2nc(-c3c(C)nc4ccccn34)cs2)cc1
inactive: activation [1] -3.9% and 0% | Potency [4] | Potency [5] | Potency [6] | Potency [7]
active: Potency [2] 15800 nM | Potency [3] 7940 nM | Potency [8] 132 nM | Potency [9] 83.3 nM | Potency [10] 105 nM | Potency [11] 93.4 nM | Potency [12] 83.3 nM | Potency [13] 332 nM

CNC(=O)Nc1ccc(OC)c(NC(=O)NC(=O)c2cc(F)c(F)cc2Cl)c1
inactive: activation [1] -5.67% | Potency [2] | Potency [3] | Potency [4] | Potency [14] | Potency [15]
active: Potency [7] 28200 nM

CSC(=O)OCC1=C[C@@H]2OC(=O)C3=CO[C@@H](O[C@@H]4O[C@H](CO)[C@@H](O)[C@H](O)[C@H]4O)[C@H]1[C@@H]32
inactive: activation [1] -22.1% | Potency [2] | Potency [3] | Potency [4] | Potency [6] | Potency [15]

CC1(C)[C@H](C(=O)O)N2C(=O)C[C@H]2S1(=O)=O
inactive: activation [1] -10% and -6.44% and -12.3% | Potency [2] | Potency [3] | Potency [4] | Potency [6] | Potency [7] | Potency [15]

S=C(c1ccc(-c2ccc(Cl)c(Cl)c2)o1)N1CCCCC1
inactive: activation [1] -7.64% | Potency [5] | Potency [7]
active: Potency [2] 2830 nM | Potency [3] 12700 nM | Potency [4] 22400 nM | Potency [15] 5040 nM

Cc1ncc(-c2ccnc(Nc3ccc(S(C)(=O)=O)cc3)n2)n1C(C)C
inactive: Potency [2] | Potency [4] | Potency [7] | Potency [15]
active: Potency [1] 3.06 µM and 2.69 µM | Potency [3] 11300 nM | Potency [9] 2350 nM | Potency [10] 590 nM | Potency [16] 1480 nM | Potency [11] 1320 nM | Potency [12] 1180 nM | Potency [13] 1860 nM

CC(C)(Cc1ccccc1)NCC(O)c1ccc(O)c(NS(C)(=O)=O)c1 (stereo not drawn)
inactive: activation [1] -0.955% | Potency [2] | Potency [3] | Potency [4] | Potency [5] | Potency [6] | Potency [15]

CC1(C)CC(=O)c2c(C(F)(F)F)nn(-c3ccc(C(N)=O)c(NC4CCC(OC(=O)CN)CC4)c3)c2C1 (stereo not drawn)
inactive: activation [1] 38.8% and -1.67% | Potency [2] | Potency [3] | Potency [4] | Potency [7] | Potency [15]
active: Potency [8] 263 nM | Potency [9] 209 nM | Potency [10] 59 nM | Potency [16] 209 nM | Potency [11] 186 nM

COc1cc(/C=C/c2cc(O)cc(O[C@@H]3O[C@H](CO)[C@@H](O)[C@H](O)[C@H]3O)c2)ccc1O
inactive: activation [1] 7.63% | Potency [2] | Potency [3] | Potency [4] | Potency [6] | Potency [15]
active: Potency [7] 6310 nM

Cc1nc2c(C#N)c[nH]n2c(=O)c1C(C)C
inactive: activation [1] 23.5% | Potency [2] | Potency [3] | Potency [4] | Potency [6] | Potency [7] | Potency [15]

CCOc1ccc2ccccc2c1C(=O)N[C@@H]1C(=O)N2[C@@H]1SC(C)(C)[C@@H]2C(=O)O
inactive: activation [1] 5.08% and -4.77% | Potency [2] | Potency [3] | Potency [4] | Potency [5] | Potency [6] | Potency [15]

COc1ccnc(CCc2nc3ncccc3[nH]2)c1
inactive: activation [1] -5.73% | Potency [2] | Potency [3] | Potency [14] | Potency [6] | Potency [7] | Potency [15]

COc1cc(Nc2ncc(F)c(Nc3ccc4c(n3)NC(=O)C(C)(C)O4)n2)cc(OC)c1OC
active: Potency [9] 9340 nM | Potency [10] 148 nM | Potency [16] 1180 nM | Potency [11] 1480 nM | Potency [12] 5900 nM | Potency [13] 7420 nM
inactive: activation [1] 7.29% | Potency [2] | Potency [3] | Potency [4]
